We go through 14 compounds from PubChem BioAssay (NCI).

Some test systems named below: DU-145 prostate; K-562 leukemia; MALME-3M melanoma; MDA-MB-231 breast; RXF 393 renal; SF-268 CNS; SF-295 CNS; SF-539 CNS; UACC-257 melanoma; M14 melanoma.
Common to all, as to assay: NCI-60 one-dose screen, 48 h (100 = growth as untreated, 0 = no growth, -100 = all killed)
Common to all, as to conditions: 10 µM unless noted

This is part of a sample that, as a whole, favours compounds with a hit. Of some 83,000 tested, about 20% had one in any assay.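 Single-dose data. Exposure time 48 hours. Values below 10 considered active.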 Values without a mark were called inactive. Active and inactive are the calls of the source.

In the case of `O=C1OC(Cc2ccccc2)C1c1ccccc1` (stereo not given), the growth was 110% in the experiment with DU-145 prostate; 108% with K-562 leukemia; 106% in the experiment on MALME-3M melanoma; 102% with MDA-MB-231 breast; 120% in the experiment on RXF 393 renal; 97.9% with SF-268 CNS. The growth in the experiment on SF-295 CNS was 98.2%; in the experiment on SF-539 CNS, 102%; in the experiment with UACC-257 melanoma it was 93.9%; in the experiment on M14 melanoma it was 104%.
`Cc1cc2nc3c4cccc(O)c4n(CCN(C)C)c3nc2cc1C`: the growth with DU-145 prostate was 29.8%; in the experiment with K-562 leukemia it was 6.28% (active); in the experiment with MALME-3M melanoma, 32.9%; in the experiment with MDA-MB-231 breast, 28.1%; in the experiment on RXF 393 renal it was 35.1%; in the experiment with SF-268 CNS, 51.1%. Also, the growth in the experiment on SF-295 CNS was 32.1%; in the experiment with SF-539 CNS, 25.7%; with UACC-257 melanoma, 63.5%; with M14 melanoma, 44.2%.
On to `CCC(CC)NCC(C)(C)O`, for which the growth in the experiment with DU-145 prostate was 106%; with K-562 leukemia, 102%; in the experiment with MALME-3M melanoma it was 113%; with MDA-MB-231 breast it was 102%; in the experiment with RXF 393 renal it was 117%; in the experiment with SF-268 CNS it was 109%. For the same compound, the growth was 103% in the experiment on SF-295 CNS, 111% in the experiment on SF-539 CNS, 106% in the experiment with UACC-257 melanoma and 97% with M14 melanoma.
With `CCOC(=O)CSc1nc2ccccc2c(=O)n1Cc1ccc(S(N)(=O)=O)cc1`, the growth was 113% in the experiment with DU-145 prostate; 97.1% in the experiment on K-562 leukemia; 105% in the experiment with MALME-3M melanoma; 101% in the experiment on MDA-MB-231 breast; 98.4% in the experiment with RXF 393 renal; 99.2% in the experiment with SF-268 CNS. Further, the growth is 99.4% with SF-295 CNS, 97.7% with SF-539 CNS, 101% with UACC-257 melanoma and 97% in the experiment on M14 melanoma.
Turning to `C=C1C(=O)O[C@H]2[C@H]1CC/C(CNC(=O)CCc1ccc(OC)cc1)=C\CC[C@@]1(C)O[C@@H]21`, the growth in the experiment with DU-145 prostate is 24.2%; in the experiment on K-562 leukemia, 19.4%; in the experiment with MALME-3M melanoma it was 69.2%; in the experiment with MDA-MB-231 breast it was 65.8%; in the experiment with RXF 393 renal, 44.6%; with SF-268 CNS it was 79.5%. The growth in the experiment on SF-295 CNS is 91.9%; in the experiment on SF-539 CNS it was 31.1%; with UACC-257 melanoma, 53.1%; with M14 melanoma, 42.5%.
Consider `Brc1ccc(Nc2csc(-c3ccccn3)n2)cc1`, for which the growth is 94.6% with DU-145 prostate; 84.5% with K-562 leukemia; 99.4% in the experiment with MALME-3M melanoma; 81.9% with MDA-MB-231 breast; 106% in the experiment on RXF 393 renal; 90.9% in the experiment on SF-268 CNS. For the same compound, the growth is 88.8% with SF-295 CNS, 95% in the experiment on SF-539 CNS, 111% in the experiment on UACC-257 melanoma and 93.3% with M14 melanoma.
`CCCCOc1ccc(/C=N/Nc2cc(C)nc3ccc(Br)cc23)cc1`: the growth in the experiment with DU-145 prostate was 16.4%; in the experiment on K-562 leukemia, -2.5% (active); with MALME-3M melanoma, -66.9% (active); in the experiment with MDA-MB-231 breast, 48.5%; in the experiment on RXF 393 renal, -72% (active); in the experiment on SF-268 CNS, 88.3%. Further, the growth is -80.3% (active) with SF-295 CNS, -79.3% (active) with SF-539 CNS, 96.3% in the experiment on UACC-257 melanoma and 4.9% (active) in the experiment on M14 melanoma.
Consider `CN(C)CCC(=O)c1ccc([N+](=O)[O-])cc1`, for which the growth with DU-145 prostate was 108%; in the experiment on K-562 leukemia, 114%; in the experiment on MALME-3M melanoma, 104%; in the experiment on MDA-MB-231 breast it was 100%; in the experiment with RXF 393 renal it was 108%; in the experiment on SF-268 CNS it was 112%. Further, the growth in the experiment with SF-295 CNS is 103%; in the experiment with SF-539 CNS, 96.4%; in the experiment on UACC-257 melanoma, 108%; in the experiment on M14 melanoma, 102%.
On to `CCOC(=O)Nc1ccc(-c2ccc3c(c2)NC(=O)/C3=C\c2ccc[nH]2)cc1`, for which the growth in the experiment on DU-145 prostate was 110%; with K-562 leukemia it was 92.3%; in the experiment with MALME-3M melanoma, 110%; in the experiment with MDA-MB-231 breast, 69.3%; in the experiment with RXF 393 renal, 112%; in the experiment on SF-268 CNS it was 100%. Moreover, the growth in the experiment with SF-295 CNS is 101%; in the experiment with SF-539 CNS it was 94%; with UACC-257 melanoma, 113%; in the experiment with M14 melanoma it was 103%.
For `CCOC(=O)c1cc(C(=O)c2cc(OC)cc(OC)c2)n2ccc3ccccc3c12`, the growth with DU-145 prostate is 100%; in the experiment on K-562 leukemia, 98.7%; in the experiment with MALME-3M melanoma it was 99.1%; with MDA-MB-231 breast it was 80.1%; in the experiment on RXF 393 renal it was 61.5%; in the experiment on SF-268 CNS it was 78.1%. In addition, the growth in the experiment on SF-295 CNS was 94.9%; with SF-539 CNS it was 74.1%; in the experiment with UACC-257 melanoma, 93.4%; with M14 melanoma, 105%.
`COc1cccc(-c2nc3occn3c2-c2ccnc(NCCCNS(=O)(=O)c3ccc(C(F)(F)F)cc3)n2)c1`: the growth in the experiment with DU-145 prostate was 89.2%; with K-562 leukemia, 69.8%; in the experiment with MALME-3M melanoma, 95.8%; with MDA-MB-231 breast it was 90.1%; in the experiment with RXF 393 renal, 79.6%; in the experiment on SF-268 CNS, 75%. Further, the growth was 95.2% in the experiment on SF-295 CNS, 89.5% in the experiment on SF-539 CNS, 84.5% in the experiment on UACC-257 melanoma and 85.6% with M14 melanoma.
With `O=C(CCN1CCCC1)c1ccc([N+](=O)[O-])cc1`, the growth with DU-145 prostate was 104%; in the experiment with K-562 leukemia it was 100%; with MALME-3M melanoma it was 94.9%; with MDA-MB-231 breast, 102%; with RXF 393 renal, 107%; in the experiment with SF-268 CNS, 101%. The growth with SF-295 CNS was 97.9%; in the experiment with SF-539 CNS, 93.6%; in the experiment with UACC-257 melanoma, 101%; in the experiment on M14 melanoma, 102%.
On to `C#CCNC(=O)c1cccc2c1cc(C)n2-c1nc2c(c(NCc3ccccc3)n1)CCCC2`, for which the growth with DU-145 prostate is 5.22% (active); in the experiment on K-562 leukemia it was 6.56% (active); in the experiment with MALME-3M melanoma, -59% (active); in the experiment on MDA-MB-231 breast, -69.7% (active); with RXF 393 renal, -68.1% (active); in the experiment on SF-268 CNS, -23.6% (active). The growth in the experiment with SF-295 CNS is -68.2% (active); in the experiment on SF-539 CNS, -23.4% (active); with UACC-257 melanoma it was -30.5% (active); in the experiment on M14 melanoma, -39.2% (active).
Regarding `CCCCCOc1ccc(/C=N/Nc2cc(C)nc3ccc(Cl)cc23)cc1`, the growth in the experiment on DU-145 prostate is 5.9% (active); in the experiment on K-562 leukemia it was -33% (active); with MALME-3M melanoma it was -63.8% (active); with MDA-MB-231 breast, -77.3% (active); with RXF 393 renal it was -85.5% (active); with SF-268 CNS, 72%. The growth was -86% (active) in the experiment with SF-295 CNS, -78.2% (active) in the experiment on SF-539 CNS, 99.2% with UACC-257 melanoma and -15.4% (active) with M14 melanoma.
